# Results taken from ChEMBL document CHEMBL1961873, “Compounds: GSK PKIS; Assays: Nanosyn kinase panel” (2012).
# How the values were obtained:
# [1] = target: T1, Serine/threonine-protein kinase D2 (Homo sapiens) (UniProt Q9BZL6); settings: at 1 µM;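 further: mean value of PRKD2 inhibition, from the GSK PKIS screening panel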
# T1 sequence (whole entry): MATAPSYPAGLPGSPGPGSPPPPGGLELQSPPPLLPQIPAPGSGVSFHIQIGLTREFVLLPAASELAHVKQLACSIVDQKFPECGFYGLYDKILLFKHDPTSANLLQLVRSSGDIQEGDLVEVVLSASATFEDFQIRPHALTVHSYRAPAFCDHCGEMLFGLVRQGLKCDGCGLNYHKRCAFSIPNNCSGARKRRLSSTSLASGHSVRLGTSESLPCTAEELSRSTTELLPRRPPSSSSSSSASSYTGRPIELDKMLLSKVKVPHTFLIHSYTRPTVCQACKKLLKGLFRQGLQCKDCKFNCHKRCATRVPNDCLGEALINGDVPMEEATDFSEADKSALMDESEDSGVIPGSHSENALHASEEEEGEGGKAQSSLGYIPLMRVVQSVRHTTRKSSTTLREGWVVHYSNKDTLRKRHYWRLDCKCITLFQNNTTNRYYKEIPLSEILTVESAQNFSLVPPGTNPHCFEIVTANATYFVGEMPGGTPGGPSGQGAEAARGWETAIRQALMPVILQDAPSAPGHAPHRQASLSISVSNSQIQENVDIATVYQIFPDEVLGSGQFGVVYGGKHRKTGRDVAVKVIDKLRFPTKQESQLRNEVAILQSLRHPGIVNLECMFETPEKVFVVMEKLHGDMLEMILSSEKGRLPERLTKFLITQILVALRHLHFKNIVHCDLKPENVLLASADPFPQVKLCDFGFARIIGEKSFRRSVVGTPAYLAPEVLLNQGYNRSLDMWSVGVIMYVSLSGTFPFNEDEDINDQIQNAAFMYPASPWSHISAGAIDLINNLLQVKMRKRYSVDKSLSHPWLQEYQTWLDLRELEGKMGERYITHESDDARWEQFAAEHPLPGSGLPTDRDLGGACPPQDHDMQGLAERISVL
# [2] = target: T2, Serine/threonine-protein kinase D3 (Homo sapiens) (UniProt O94806); settings: at 0.1 µM
# T2 sequence (whole entry): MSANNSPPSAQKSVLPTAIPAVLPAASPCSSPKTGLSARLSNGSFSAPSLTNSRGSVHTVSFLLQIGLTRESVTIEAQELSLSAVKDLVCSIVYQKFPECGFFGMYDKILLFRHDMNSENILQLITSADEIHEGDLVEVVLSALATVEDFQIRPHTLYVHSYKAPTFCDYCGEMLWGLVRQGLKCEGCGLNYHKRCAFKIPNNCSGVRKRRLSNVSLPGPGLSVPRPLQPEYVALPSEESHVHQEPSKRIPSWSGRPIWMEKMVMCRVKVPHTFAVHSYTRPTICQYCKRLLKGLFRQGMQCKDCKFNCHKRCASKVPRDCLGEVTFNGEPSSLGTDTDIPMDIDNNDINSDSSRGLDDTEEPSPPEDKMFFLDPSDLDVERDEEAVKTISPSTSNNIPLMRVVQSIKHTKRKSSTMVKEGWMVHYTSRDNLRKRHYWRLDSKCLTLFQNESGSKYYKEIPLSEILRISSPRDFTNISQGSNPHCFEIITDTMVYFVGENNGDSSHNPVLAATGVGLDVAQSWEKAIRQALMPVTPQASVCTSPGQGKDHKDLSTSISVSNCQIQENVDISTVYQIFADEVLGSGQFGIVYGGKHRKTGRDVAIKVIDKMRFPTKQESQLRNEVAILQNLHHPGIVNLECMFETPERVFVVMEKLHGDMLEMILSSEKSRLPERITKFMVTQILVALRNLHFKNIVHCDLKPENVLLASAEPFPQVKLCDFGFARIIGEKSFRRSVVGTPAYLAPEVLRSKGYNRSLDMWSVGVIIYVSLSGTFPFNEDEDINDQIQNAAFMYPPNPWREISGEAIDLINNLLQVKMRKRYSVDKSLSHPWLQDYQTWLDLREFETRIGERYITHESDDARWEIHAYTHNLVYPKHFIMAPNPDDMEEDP
# [3] = target: T2, Serine/threonine-protein kinase D3 (Homo sapiens); settings: at 1 µM
# [4] = target: T3, cGMP-dependent protein kinase 1 (Homo sapiens) (UniProt Q13976); settings: at 0.1 µM
# T3 sequence (whole entry): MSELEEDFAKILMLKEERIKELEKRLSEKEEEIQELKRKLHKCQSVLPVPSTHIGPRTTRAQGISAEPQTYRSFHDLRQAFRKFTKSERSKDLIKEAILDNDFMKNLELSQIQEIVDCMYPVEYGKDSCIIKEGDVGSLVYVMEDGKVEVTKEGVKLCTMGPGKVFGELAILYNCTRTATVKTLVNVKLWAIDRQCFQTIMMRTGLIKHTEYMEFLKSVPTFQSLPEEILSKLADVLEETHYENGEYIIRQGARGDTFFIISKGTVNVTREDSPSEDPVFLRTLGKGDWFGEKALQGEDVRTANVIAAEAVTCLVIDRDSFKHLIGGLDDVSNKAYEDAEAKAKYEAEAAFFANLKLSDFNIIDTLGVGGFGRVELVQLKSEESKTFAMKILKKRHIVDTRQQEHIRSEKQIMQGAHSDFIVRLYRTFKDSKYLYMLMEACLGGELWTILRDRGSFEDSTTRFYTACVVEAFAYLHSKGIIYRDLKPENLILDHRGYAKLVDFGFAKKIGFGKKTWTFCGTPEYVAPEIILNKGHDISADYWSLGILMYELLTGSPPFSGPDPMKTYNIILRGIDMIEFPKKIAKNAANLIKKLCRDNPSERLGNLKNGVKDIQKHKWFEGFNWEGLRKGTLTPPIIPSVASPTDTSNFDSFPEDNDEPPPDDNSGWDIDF
# [5] = target: T3, cGMP-dependent protein kinase 1 (Homo sapiens); settings: at 1 µM
# [6] = target: T4, cGMP-dependent protein kinase 2 (Homo sapiens) (UniProt Q13237); settings: at 0.1 µM
# T4 sequence (whole entry): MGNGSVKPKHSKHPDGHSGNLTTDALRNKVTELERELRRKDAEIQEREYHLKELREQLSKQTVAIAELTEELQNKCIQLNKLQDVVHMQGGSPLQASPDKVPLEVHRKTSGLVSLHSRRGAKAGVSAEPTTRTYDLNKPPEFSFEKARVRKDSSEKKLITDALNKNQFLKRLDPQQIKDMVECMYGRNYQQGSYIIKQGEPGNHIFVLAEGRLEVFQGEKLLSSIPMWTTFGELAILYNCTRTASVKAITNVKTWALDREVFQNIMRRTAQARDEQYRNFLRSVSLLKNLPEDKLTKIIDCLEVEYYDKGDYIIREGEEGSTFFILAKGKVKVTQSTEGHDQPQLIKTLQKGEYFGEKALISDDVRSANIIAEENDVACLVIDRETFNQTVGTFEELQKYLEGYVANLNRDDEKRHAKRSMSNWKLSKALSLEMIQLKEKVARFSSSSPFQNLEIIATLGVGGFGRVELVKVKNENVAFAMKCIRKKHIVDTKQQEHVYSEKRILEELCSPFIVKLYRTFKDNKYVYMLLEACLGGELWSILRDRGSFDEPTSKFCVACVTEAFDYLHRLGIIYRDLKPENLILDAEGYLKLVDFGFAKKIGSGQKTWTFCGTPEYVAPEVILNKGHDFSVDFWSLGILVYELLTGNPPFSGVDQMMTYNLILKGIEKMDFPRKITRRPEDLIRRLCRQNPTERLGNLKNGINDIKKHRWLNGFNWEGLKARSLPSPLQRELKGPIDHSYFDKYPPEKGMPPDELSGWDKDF
# [7] = target: T4, cGMP-dependent protein kinase 2 (Homo sapiens); settings: at 1 µM
# [8] = target: T5, cAMP-dependent protein kinase catalytic subunit PRKX (Homo sapiens) (UniProt P51817); settings: at 0.1 µM
# T5 sequence (whole entry): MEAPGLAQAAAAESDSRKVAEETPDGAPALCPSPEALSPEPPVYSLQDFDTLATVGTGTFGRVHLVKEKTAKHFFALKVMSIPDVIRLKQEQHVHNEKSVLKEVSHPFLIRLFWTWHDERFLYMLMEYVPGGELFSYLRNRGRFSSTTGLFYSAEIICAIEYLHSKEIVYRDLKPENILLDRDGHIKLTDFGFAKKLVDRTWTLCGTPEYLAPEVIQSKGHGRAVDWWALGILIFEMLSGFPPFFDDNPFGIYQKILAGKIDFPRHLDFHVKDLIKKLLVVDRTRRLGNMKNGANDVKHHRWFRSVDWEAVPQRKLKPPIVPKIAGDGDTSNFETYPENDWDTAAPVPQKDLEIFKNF
# [9] = target: T5, cAMP-dependent protein kinase catalytic subunit PRKX (Homo sapiens); settings: at 1 µM
# [10] = target: Rho-associated protein kinase 1 (Homo sapiens) (UniProt Q13464); settings: at 0.1 µM
# [11] = target: Rho-associated protein kinase 1 (Homo sapiens) (UniProt Q13464); settings: at 1 µM
# [12] = target: Rho-associated protein kinase 2 (Homo sapiens) (UniProt O75116); settings: at 0.1 µM
# [13] = target: Rho-associated protein kinase 2 (Homo sapiens) (UniProt O75116); settings: at 1 µM
# [14] = target: Ribosomal protein S6 kinase alpha-1 (Homo sapiens) (UniProt Q15418); settings: at 0.1 µM
# [15] = target: Ribosomal protein S6 kinase alpha-1 (Homo sapiens) (UniProt Q15418); settings: at 1 µM
# [16] = target: Ribosomal protein S6 kinase alpha-3 (Homo sapiens) (UniProt P51812); settings: at 0.1 µM
# [17] = target: Ribosomal protein S6 kinase alpha-3 (Homo sapiens) (UniProt P51812); settings: at 1 µM
# [18] = target: Ribosomal protein S6 kinase alpha-2 (Homo sapiens) (UniProt Q15349); settings: at 0.1 µM
# [19] = target: Ribosomal protein S6 kinase alpha-2 (Homo sapiens) (UniProt Q15349); settings: at 1 µM
# [20] = target: Ribosomal protein S6 kinase alpha-6 (Homo sapiens) (UniProt Q9UK32); settings: at 0.1 µM;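 further: reported value is the mean inhibition of RSK4, from the GSK PKIS kinase inhibitor screen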
# Ribosomal protein S6 kinase alpha-6 (Homo sapiens), sequence (Q9UK32 whole entry): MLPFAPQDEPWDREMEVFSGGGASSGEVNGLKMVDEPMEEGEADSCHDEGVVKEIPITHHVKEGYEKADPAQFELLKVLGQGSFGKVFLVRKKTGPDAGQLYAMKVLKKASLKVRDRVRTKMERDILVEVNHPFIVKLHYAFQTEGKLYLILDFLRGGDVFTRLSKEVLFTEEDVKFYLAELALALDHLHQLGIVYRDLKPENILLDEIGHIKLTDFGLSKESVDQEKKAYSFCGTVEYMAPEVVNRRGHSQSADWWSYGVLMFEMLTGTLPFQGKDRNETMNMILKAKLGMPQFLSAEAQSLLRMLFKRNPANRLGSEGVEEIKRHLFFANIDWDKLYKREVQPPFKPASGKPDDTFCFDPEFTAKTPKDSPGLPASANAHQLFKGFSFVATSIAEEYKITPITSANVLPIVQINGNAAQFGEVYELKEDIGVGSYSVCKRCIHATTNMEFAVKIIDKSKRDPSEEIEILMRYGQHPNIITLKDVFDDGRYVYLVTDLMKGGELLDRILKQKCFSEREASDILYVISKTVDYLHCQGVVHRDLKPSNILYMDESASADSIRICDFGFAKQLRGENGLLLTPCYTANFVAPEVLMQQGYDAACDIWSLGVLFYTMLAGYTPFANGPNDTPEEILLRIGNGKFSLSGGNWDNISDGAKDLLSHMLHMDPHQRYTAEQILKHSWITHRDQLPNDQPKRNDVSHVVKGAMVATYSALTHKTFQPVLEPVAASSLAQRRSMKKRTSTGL
# Ribosomal protein S6 kinase alpha-2 (Homo sapiens), sequence (Q15349 whole entry): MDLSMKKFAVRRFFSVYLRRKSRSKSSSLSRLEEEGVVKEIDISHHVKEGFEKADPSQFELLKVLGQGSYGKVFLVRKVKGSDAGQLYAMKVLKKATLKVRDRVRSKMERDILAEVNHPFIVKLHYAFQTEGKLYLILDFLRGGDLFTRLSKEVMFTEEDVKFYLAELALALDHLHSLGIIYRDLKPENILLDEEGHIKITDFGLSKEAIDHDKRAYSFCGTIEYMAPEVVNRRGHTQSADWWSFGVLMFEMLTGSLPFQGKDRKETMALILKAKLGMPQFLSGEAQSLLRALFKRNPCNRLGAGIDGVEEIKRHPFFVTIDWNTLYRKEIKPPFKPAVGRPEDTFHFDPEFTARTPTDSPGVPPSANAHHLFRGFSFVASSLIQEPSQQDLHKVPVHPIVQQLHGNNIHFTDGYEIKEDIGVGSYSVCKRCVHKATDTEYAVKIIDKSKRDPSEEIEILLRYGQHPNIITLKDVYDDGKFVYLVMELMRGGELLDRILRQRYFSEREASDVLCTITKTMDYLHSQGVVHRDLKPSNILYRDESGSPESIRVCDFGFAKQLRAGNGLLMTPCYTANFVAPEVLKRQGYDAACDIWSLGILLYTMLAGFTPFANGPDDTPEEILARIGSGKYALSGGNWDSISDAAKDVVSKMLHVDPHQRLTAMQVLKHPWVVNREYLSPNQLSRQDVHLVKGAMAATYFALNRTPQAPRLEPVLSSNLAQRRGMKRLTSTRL
# Ribosomal protein S6 kinase alpha-3 (Homo sapiens), sequence (P51812 whole entry): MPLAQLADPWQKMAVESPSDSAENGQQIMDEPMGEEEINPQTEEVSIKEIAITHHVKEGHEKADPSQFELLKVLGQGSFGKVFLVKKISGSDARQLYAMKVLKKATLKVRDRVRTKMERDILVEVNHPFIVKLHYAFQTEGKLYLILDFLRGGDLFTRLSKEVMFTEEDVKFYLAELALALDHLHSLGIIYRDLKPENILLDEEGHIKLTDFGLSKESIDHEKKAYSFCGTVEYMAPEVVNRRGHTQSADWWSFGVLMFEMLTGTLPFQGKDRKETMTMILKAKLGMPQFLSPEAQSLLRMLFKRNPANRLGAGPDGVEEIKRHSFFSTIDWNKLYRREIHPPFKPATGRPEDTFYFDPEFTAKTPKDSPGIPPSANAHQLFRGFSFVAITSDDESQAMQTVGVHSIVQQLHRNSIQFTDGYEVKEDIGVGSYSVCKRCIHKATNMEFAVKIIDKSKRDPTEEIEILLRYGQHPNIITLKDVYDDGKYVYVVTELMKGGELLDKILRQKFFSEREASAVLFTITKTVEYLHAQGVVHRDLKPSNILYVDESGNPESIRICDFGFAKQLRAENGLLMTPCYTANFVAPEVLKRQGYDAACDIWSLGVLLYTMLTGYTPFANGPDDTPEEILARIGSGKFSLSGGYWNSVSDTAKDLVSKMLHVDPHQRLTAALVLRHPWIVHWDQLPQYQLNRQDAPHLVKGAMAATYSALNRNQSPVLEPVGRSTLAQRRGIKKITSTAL
# Rho-associated protein kinase 2 (Homo sapiens), sequence (O75116 whole entry, looked up): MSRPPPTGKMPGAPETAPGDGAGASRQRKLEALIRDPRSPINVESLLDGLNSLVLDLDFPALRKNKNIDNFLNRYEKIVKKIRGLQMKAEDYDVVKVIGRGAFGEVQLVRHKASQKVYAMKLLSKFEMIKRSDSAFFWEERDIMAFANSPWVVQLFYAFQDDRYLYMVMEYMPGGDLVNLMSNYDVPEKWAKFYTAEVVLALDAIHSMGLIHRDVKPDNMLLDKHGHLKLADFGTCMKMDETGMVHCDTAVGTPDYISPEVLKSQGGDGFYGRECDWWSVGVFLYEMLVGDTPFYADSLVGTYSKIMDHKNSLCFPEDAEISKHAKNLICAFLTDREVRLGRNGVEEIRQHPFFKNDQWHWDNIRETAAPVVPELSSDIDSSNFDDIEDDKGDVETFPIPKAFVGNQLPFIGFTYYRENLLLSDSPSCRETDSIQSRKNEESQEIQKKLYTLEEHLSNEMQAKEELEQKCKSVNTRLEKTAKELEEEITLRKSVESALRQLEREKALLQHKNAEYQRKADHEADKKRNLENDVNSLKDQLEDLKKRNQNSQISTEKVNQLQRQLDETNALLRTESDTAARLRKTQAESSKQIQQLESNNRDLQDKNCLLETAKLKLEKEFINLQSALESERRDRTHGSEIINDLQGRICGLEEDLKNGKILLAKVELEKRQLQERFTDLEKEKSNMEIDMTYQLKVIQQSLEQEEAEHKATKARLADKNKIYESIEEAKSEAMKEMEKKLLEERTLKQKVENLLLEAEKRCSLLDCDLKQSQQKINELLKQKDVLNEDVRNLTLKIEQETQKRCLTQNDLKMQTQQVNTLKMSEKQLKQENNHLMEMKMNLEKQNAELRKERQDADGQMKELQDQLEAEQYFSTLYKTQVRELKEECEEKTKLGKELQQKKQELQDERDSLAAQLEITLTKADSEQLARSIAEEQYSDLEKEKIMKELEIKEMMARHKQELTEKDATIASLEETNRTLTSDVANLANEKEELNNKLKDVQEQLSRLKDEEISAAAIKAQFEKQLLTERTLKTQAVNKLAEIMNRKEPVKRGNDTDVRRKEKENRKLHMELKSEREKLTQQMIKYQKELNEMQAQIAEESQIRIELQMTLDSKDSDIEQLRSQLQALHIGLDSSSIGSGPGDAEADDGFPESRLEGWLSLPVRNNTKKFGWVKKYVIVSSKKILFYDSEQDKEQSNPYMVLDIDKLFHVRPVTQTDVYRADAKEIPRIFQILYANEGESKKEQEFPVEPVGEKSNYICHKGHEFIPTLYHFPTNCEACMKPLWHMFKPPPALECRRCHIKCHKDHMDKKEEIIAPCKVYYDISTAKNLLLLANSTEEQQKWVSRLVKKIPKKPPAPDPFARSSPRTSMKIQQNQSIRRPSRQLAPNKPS
# Rho-associated protein kinase 1 (Homo sapiens), sequence (Q13464 2-1354 limits assumed): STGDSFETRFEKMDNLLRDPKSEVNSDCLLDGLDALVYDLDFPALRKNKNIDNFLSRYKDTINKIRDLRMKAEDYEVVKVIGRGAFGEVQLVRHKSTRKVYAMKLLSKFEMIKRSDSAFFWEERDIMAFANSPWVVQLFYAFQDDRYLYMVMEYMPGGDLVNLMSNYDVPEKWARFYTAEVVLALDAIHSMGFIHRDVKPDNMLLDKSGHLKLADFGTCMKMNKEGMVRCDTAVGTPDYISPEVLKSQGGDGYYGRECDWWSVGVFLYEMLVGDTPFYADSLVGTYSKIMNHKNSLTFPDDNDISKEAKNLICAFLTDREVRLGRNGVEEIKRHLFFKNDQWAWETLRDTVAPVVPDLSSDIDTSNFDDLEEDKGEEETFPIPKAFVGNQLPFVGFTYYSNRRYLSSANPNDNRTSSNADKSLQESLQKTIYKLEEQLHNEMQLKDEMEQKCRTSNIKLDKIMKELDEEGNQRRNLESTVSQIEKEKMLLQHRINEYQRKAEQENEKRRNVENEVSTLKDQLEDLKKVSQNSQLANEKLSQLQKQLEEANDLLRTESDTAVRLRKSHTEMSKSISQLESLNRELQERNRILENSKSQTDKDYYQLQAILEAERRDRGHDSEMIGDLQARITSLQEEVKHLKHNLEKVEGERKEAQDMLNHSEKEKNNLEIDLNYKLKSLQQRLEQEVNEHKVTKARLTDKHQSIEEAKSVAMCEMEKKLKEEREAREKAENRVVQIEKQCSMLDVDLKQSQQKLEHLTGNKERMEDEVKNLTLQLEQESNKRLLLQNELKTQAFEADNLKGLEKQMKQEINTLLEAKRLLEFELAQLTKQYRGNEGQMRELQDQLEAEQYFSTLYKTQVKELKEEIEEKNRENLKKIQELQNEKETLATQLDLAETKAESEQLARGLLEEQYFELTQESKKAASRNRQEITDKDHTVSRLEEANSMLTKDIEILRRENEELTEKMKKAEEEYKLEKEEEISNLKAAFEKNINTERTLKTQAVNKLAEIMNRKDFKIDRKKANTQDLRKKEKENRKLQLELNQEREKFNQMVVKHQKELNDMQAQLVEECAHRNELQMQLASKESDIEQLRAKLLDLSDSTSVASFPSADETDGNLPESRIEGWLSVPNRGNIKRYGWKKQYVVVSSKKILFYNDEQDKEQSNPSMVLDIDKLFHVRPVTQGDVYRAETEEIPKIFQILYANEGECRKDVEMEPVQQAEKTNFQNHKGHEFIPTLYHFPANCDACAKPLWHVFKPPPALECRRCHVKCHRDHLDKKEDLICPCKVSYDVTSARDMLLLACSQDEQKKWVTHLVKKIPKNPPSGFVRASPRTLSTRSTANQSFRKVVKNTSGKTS
SMILES,inhibition [1] [%],inhibition [2] [%],inhibition [3] [%],inhibition [4] [%],inhibition [5] [%],inhibition [6] [%],inhibition [7] [%],inhibition [8] [%],inhibition [9] [%],inhibition [10] [%],inhibition [11] [%],inhibition [12] [%],inhibition [13] [%],inhibition [14] [%],inhibition [15] [%],inhibition [16] [%],inhibition [17] [%],inhibition [18] [%],inhibition [19] [%],inhibition [20] [%]
c1ccc(-c2n[nH]cc2-c2ccnc(-c3ccc(OCCn4ccnc4)cc3)c2)nc1,64.3,7.07,47.7,0.59,4.08,1.04,2.63,2.32,7.66,4.13,5.6,5.64,7.73,0.66,4.31,0.64,3.85,1.32,1.36,0.75
CC1=C(C(=O)Nc2ccc3[nH]ncc3c2)C(c2ccc(F)cc2)N=C(c2ccc(C(F)(F)F)nc2)N1 (stereo not given),2.33,3.1,2.8,7.52,42.2,4.96,31.1,3.93,23.6,31.3,73.2,35.7,75,0.61,4.49,-0.02,2.71,1.05,3.76,0.55
c1cnn2ncc(-c3ccnc(NCCCN4CCOCC4)n3)c2c1,5.4,3.94,5,3.07,8.93,3.44,4.91,1.06,3.97,2.01,4.7,4.49,4.16,1.74,4.45,0.98,2.86,1.93,3.97,-0.14
COc1cccc(-n2ncc3c(N/N=C/c4ccc(C(=O)NCCN(C)C)cc4)ncnc32)c1,6.33,2.63,4.71,2.79,1.97,4.28,20.5,1.32,5.04,3.7,7.32,5.29,9.45,1.48,6.32,0.89,5.65,1.89,8.18,2.38
CC1(C)CC(n2cnc(-c3ccc(F)cc3)c2-c2ccnc(N)n2)CC(C)(C)N1,3.58,1.4,3.8,0.62,2.53,1.24,2.55,0.98,2.76,1.34,1.6,1.54,1.8,1.07,1.93,1.45,2.77,1.16,1.53,0.66
COc1ccc(Nc2ncc(-c3ccccc3)o2)cc1OC,3.42,0.5,2.14,0.71,3.32,0.93,3.83,-0.11,-0.56,-0.21,2.03,-0.31,2.22,0.28,2.18,0.01,2.14,1.32,4.35,0.4
COc1cc(Nc2ncc(-c3ccccc3)o2)cc(OC)c1,1.86,5.05,4.51,1.76,1.96,1.74,2.19,0.91,4.53,2.5,2.6,3.77,-3.98,1.54,1.99,1.01,2.61,1.71,3.57,0.85
COc1ccc2ncn(-c3cc(O[C@H](C)c4ccccc4C(F)(F)F)c(C(N)=O)s3)c2c1,1.77,-0.52,0.07,0.03,1.49,0.1,0.7,-0.2,-0.15,0.72,0.18,-0.01,-0.4,0.85,3.85,1.38,6.99,0.69,2.5,1.31
O=C(O[C@H]1CN[C@H](C#Cc2cc3ncnc(Nc4ccc5c(cnn5Cc5ccccc5)c4)c3s2)C1)N1CCOCC1,1.12,0.01,1.45,-0.48,-0.54,-0.72,0.09,-0.58,-0.71,-2.14,-2.07,-1.02,-1.36,-1.77,-0.14,0.74,1.52,-0.5,-1.02,-1.39
Fc1ccc(Nc2nccc(-c3c(-c4ccc(C(F)(F)F)cc4)nn4ncccc34)n2)cc1F,3.98,5.05,4.35,2.4,3.28,0.92,2.82,0.62,-1.3,0.45,2.54,1.24,2.36,0.24,-0.46,-0.49,-1.74,1.11,2.41,1.29
CC(C)c1ccc(-c2cc(-c3c[nH]nc3-c3ccccn3)ccn2)cc1,10.9,1.32,5.01,2.03,2.34,-0.11,2.04,-0.13,-0.45,0.38,1.96,0.45,1.63,-0.37,1.19,-0.1,0.24,1.17,1.83,0.05
COc1cc2c(cc1Nc1nc(Nc3cccc(F)c3C(N)=O)c3cc[nH]c3n1)N(C(=O)CN1CCN(C(C)C)CC1)CC2,8.82,3.64,8.43,4.61,10.1,3.86,5.6,2.44,2.36,0.72,0.34,0.62,2.82,4.37,20.1,2.2,10.3,1.68,2.89,3.57
CN(C)CCNC(=O)Nc1ccc(N(C)c2ccnc(Nc3ccc(CS(C)(=O)=O)cc3)n2)cc1,6.51,4.97,5.75,3.82,4.38,1.71,3.5,0.73,0.09,3.43,19.8,5.05,24,2.03,2.41,0.87,2.03,2.14,4.06,1.56
